Compound activity deposited in PubChem BioAssay by several laboratories.
This is one part of a sample in which hits are shown more often than they occur.
GluA2 TARP mod: modulators of GluA2-stargazin AMPA receptor complexes, primary screen, cell-based, membrane potential dye. Voltage-dependent calcium channel gamma-2 subunit (Mus musculus) + Glutamate receptor 2 …. HEK293 GluA2+stargazin, membrane potential dye (FDSS), glutamate EC50; hits were called plate by plate, in both directions. calls only at 30 µM. actives 3.5% (n = 40,000). AID 1259245, 2017;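 active = any of four per-well response measures lying three or more SD from its plate-wide compound average, in either direction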
GIRK2 act: activators of NPY4-receptor-primed GIRK2 channels, summary, cell-based, HEK293, thallium flux | G protein-activated inward rectifier potassium channel 2 (Homo sapiens), P48051 | HEK293 GIRK2/NPY4 cells, thallium flux fluorescence | activation (% efficacy), % for hits at 37.5 µM | 34,000 tested, under 10 active;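 active = primary screen hit, no activity in plain HEK293 cells, and in GIRK2-only cells above 5% efficacy rising with concentration; inactive = the rest, including fluorescent compounds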;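 note: efficacy is normalized control-subtracted fluorescence 15 s after thallium addition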
Target sequence (P48051 whole entry, looked up): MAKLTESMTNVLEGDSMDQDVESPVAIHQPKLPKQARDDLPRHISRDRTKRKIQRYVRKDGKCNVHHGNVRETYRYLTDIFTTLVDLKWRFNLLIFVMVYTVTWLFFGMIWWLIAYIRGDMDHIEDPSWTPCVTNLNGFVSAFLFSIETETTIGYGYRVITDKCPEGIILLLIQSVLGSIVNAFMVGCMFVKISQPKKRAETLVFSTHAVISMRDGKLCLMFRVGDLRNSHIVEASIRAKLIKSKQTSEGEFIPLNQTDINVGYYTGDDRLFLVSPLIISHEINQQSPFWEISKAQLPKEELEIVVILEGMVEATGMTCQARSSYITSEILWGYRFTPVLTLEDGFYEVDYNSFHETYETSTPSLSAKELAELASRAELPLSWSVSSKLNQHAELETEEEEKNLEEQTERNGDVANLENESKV
Calls only; . = inactive; / = not tested or not shown; + = active, no number; ! = not confirmed by another sample.

SMILES	GluA2 TARP mod	GIRK2 act
C#CCn1c(=NC(=O)CS(=O)(=O)c2ccc(OC)cc2)sc2c(OC)ccc(OC)c21	.	.
Cc1ccc(-c2nnc(CC(=O)NCCc3cccs3)o2)cc1	/	.
CCCOc1ccc(S(=O)(=O)NCc2ccsc2)cc1C	.	.
Cc1noc(C2CN(C(=O)C3(c4cccs4)CCCC3)C2)n1	.	.
COc1ccc2nc(-c3cccc(NC(=O)C(C)Oc4ccc5c(c4)OCO5)c3)cn2n1 (stereo not drawn)	.	.
CSc1ccccc1NC(=O)CCN1C(=O)c2ccccc2S1(=O)=O	.	.
CC(C)N(CC#CCNS(=O)(=O)c1cc(F)ccc1F)C(C)C	.	/
COc1ccc2ncc3c(-c4ccccc4)c(C(=O)NCC4CCCO4)sc3c2c1 (stereo not drawn)	.	.
CSc1nn(CC(=O)Nc2ccc(Br)cc2)c(N)c1S(=O)(=O)c1ccc(C)cc1	.	.
COc1cc(C(C)=O)ccc1OCC(=O)N1CCN(c2ccc3nncn3n2)CC1	+	.
O=C(NCc1cccs1)C(=O)NCC(c1cccc2ccccc12)N1CCOCC1 (stereo not drawn)	.	/
CSCCC(C)(O)CNS(=O)(=O)c1ccc(Cl)s1 (stereo not drawn)	+	.
COc1ccc(S(=O)(=O)NCCc2ccc(N(C)C)cc2)cc1Cl	+	/
Cc1nc(N2CCN(CCO)CC2)nc(N2CCCCC2)c1[N+](=O)[O-]	.	.
CS(=O)(=O)c1ccc2nc(NC(=O)c3ccc(=O)n(Cc4ccc(Cl)cc4)c3)sc2c1	+	.
Cc1ccc(C)n1CCCC(=O)Nc1ccc(N2CCOCC2)cc1	/	.
CC(=O)CC1(O)C(=O)N(CCOc2ccc(C(C)(C)C)cc2)c2ccccc21 (stereo not drawn)	+!	.
CC(C)N(CC#CCNS(=O)(=O)c1ccc(OC(F)(F)F)cc1)C(C)C	+	/
O=C(CSc1nc(=O)n(Cc2ccco2)c2c1CCC2)NC1CCCCC1	.	.
Cc1cc(NC(=O)C(=O)NCC(c2ccccc2)N(C)C)c2ccccc2n1 (stereo not drawn)	.	.
COc1ccc(-c2ccc(C)c(NC(=O)Cc3ccc(OC)c(OC)c3)c2)nn1	.	.
COc1cc([N+](=O)[O-])cc2cc(C(=O)NC(C)c3ccccc3)c(=O)oc12 (stereo not drawn)	.	.
O=C(CN1CCN(c2ccc(Cl)cc2)C1=O)N1CCN(Cc2ccncc2)CC1	.	.
CSc1ccccc1NC(=O)C(=O)NCC1(c2cccs2)CCCC1	/	.
COc1ccc2nc(-c3cccc(NC(=O)c4ccccc4C(F)(F)F)c3)cn2n1	.	.
SMILES	GluA2 TARP mod	GIRK2 act
Cc1cc(-c2nnc(NC(=O)c3ccc(C(C)(C)C)cc3)o2)nn1C	.	.
Cn1c(=O)c2ccc(C(=O)NC3CCCCC3)cc2n2c(SCC(N)=O)nnc12	+	.
COc1cc(/C=C2\SC(=S)N(c3ccccc3Br)C2=O)ccc1O	+	/
Cn1c(C(F)(F)F)nn(CCNC(=O)c2ccc3ncsc3c2)c1=O	.	.
COc1ccc(S(=O)(=O)CC(=O)N(Cc2ccccc2)Cc2ccccc2)cc1	.	.
CCN(Cc1ccccc1)C(=O)Cn1cnc(C)cc1=O	.	.
O=C(COc1ccc(Cl)cc1Cl)NCC1(c2ccccc2)CCOCC1	/	.
Cc1ccc(S(=O)(=O)NCCn2nc(-c3ccc(Cl)cc3)ccc2=O)cc1C	.	/
COc1ccc(S(=O)(=O)NCC(c2ccsc2)N(C)C)cc1Cl (stereo not drawn)	.	.
COc1ccc(CC(=O)N2CCN(c3ncnc4c3nnn4C)CC2)cc1OC	.	.
O=C(Nc1cc(-c2ccccc2)nn1CCO)c1cccc(Cl)c1	+	.
COc1ccccc1CNC(=O)Cc1csc(SCC(=O)c2ccc(F)cc2)n1	/	.
CCOC(=O)N1CCC(NC(=O)C2CCN(c3cc(Sc4cc(C)ccc4C)ncn3)CC2)CC1	+	.
COCCCNC(=O)c1nn(-c2ccc(F)cc2)cc1OC	.	.
CC(C)(C)NC(=O)NCCC1CCCCN1S(=O)(=O)c1ccccc1 (stereo not drawn)	+	/
CCCn1c(C2CC(=O)N(c3ccc(C)c(Cl)c3)C2)nc2ccccc21 (stereo not drawn)	.	/
Cc1ccc(S(=O)(=O)NCCn2nc(C)c(Cl)c2C)cc1C	+	.
COc1ccc(-c2nnc(NC(=O)c3cccc(S(=O)(=O)C(C)C)c3)o2)c(OC)c1	+	.
Cc1ccccc1OCC(=O)NCC1CCN(C2CCCC2)CC1	/	.
COc1cc([N+](=O)[O-])ccc1NC(=O)c1ccc(=O)n(Cc2ccccc2)c1	+	.
CN(C)CCNC(=O)C(=O)NCCC(O)c1ccco1 (stereo not drawn)	.	.
CC(C)(C)C(=O)N1CCc2ccc(NS(=O)(=O)c3ccc4c(c3)OCCO4)cc21	.	.
